The campaign covered roughly 5,500 compounds. About 2,000 (36%) were called active. Inconclusive results (about 18%) are left out. Cut-off read from the data, not from the text of the source: active = normalized growth mostly below about 0.91 (no sharp cut-off); inconclusive = no clear call, values can overlap the other calls; inactive = mostly above about 0.92. This is one part of the list.
Experiment: chemical genetic growth profiling, strain panel (AID 1159580);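 note: tested at 20 µM; growth read once vehicle control cultures reached saturation at 30 °C; 1 = growth at the plate median or of vehicle wells; lower values mean less growth of the strain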
Details: growth OD

Measured: normalized growth

NC(Cc1c[nH]c2ccccc12)C(=O)O (configuration not stated)
inactive: S. cerevisiae deletion strains, locus YJR075W, strain HOC1, stronger effect = lower value 1 | S. cerevisiae deletion strains, locus YKL009W, strain mrt4, stronger effect = lower value 1.01 | S. cerevisiae deletion strains, locus YKL068W, stronger effect = lower value 0.99 | S. cerevisiae deletion strains, locus YKL085W, strain MDH1 (second series), stronger effect = lower value 1.02 | S. cerevisiae deletion strains, locus YKL085W, strain MDH1, stronger effect = lower value 1.02 | S. cerevisiae deletion strains, locus YKL160W, strain elf1, stronger effect = lower value 1.02 | S. cerevisiae deletion strains, locus YKL190W, strain CNB1, stronger effect = lower value 0.989 | S. cerevisiae deletion strains, locus YKR001C, strain vps1, stronger effect = lower value 1 | S. cerevisiae deletion strains, locus YKR026C, strain gcn3, stronger effect = lower value 1.02 | S. cerevisiae deletion strains, locus YKR091W, strain srl3, stronger effect = lower value 1.02 | S. cerevisiae deletion strains, locus YLL001W, strain dnm1, stronger effect = lower value 1.02 | S. cerevisiae deletion strains, locus YLL026W, stronger effect = lower value 1.02 | S. cerevisiae deletion strains, locus YLL041C, strain sdh2, stronger effect = lower value 1.01 | S. cerevisiae deletion strains, locus YLR027C, strain aat2, stronger effect = lower value 1.01 | S. cerevisiae deletion strains, locus YLR039C, strain RIC1, stronger effect = lower value 0.991 | S. cerevisiae deletion strains, locus YLR058C, strain SHM2, stronger effect = lower value 0.975 | S. cerevisiae deletion strains, locus YLR102C, strain apc9, stronger effect = lower value 0.992 | S. cerevisiae deletion strains, locus YLR113W, strain HOG1, stronger effect = lower value 0.969 | S. cerevisiae deletion strains, locus YLR221C, strain rsa3, stronger effect = lower value 1.01 | S. cerevisiae deletion strains, locus YLR258W, strain gsy2, stronger effect = lower value 1.01 | S. cerevisiae deletion strains, locus YLR262C, strain YPT6 (second series), stronger effect = lower value 1.03 | S. cerevisiae deletion strains, locus YLR262C, strain YPT6, stronger effect = lower value 0.962 | S. cerevisiae deletion strains, locus YLR268W, strain sec22, stronger effect = lower value 1.02 | S. cerevisiae deletion strains, locus YLR320W, strain mms22, stronger effect = lower value 0.995 | S. cerevisiae deletion strains, locus YLR330W, strain CHS5, stronger effect = lower value 0.99 | S. cerevisiae deletion strains, locus YLR342W, strain FKS1 (second series), stronger effect = lower value 1.03 | S. cerevisiae deletion strains, locus YLR342W, strain FKS1, stronger effect = lower value 1.02 | S. cerevisiae deletion strains, locus YLR357W, strain rsc2, stronger effect = lower value 1.04 | S. cerevisiae deletion strains, locus YLR370C, strain arc18, stronger effect = lower value 1.02 | S. cerevisiae deletion strains, locus YLR371W, strain rom2, stronger effect = lower value 0.991 | S. cerevisiae deletion strains, locus YLR384C, strain iki3, stronger effect = lower value 1.02 | S. cerevisiae deletion strains, locus YLR418C, strain cdc73, stronger effect = lower value 1.04 | S. cerevisiae deletion strains, locus YML016C, strain PPZ1, stronger effect = lower value 0.989 | S. cerevisiae deletion strains, locus YML032C, strain rad52, stronger effect = lower value 0.992 | S. cerevisiae deletion strains, locus YML120C, strain ndi1, stronger effect = lower value 1.01 | S. cerevisiae deletion strains, locus YML124C, strain tub3, stronger effect = lower value 0.997 | S. cerevisiae deletion strains, locus YMR058W, strain fet3, stronger effect = lower value 1.02 | S. cerevisiae deletion strains, locus YMR078C, strain ctf18, stronger effect = lower value 0.979 | S. cerevisiae deletion strains, locus YMR125W, strain sto1, stronger effect = lower value 1.03 | S. cerevisiae deletion strains, locus YMR129W, stronger effect = lower value 1.02 | S. cerevisiae deletion strains, locus YMR205C, strain PFK2, stronger effect = lower value 1.03 | S. cerevisiae deletion strains, locus YMR223W, strain ubp8, stronger effect = lower value 1 | S. cerevisiae deletion strains, locus YMR231W, strain pep5, stronger effect = lower value 1.02 | S. cerevisiae deletion strains, locus YMR263W, strain SAP30, stronger effect = lower value 0.983 | S. cerevisiae deletion strains, locus YMR307W, strain GAS1, stronger effect = lower value 1.08 | S. cerevisiae deletion strains, locus YNL067W, strain RPL9B, stronger effect = lower value 0.992 | S. cerevisiae deletion strains, locus YNL071W, strain lat1, stronger effect = lower value 1.02 | S. cerevisiae deletion strains, locus YNL128W, strain TEP1, stronger effect = lower value 0.975 | S. cerevisiae deletion strains, locus YNL153C, strain GIM3, stronger effect = lower value 0.992 | S. cerevisiae deletion strains, locus YNL183C, strain NPR1, stronger effect = lower value 0.941 | S. cerevisiae deletion strains, locus YNL209W, strain ssb2, stronger effect = lower value 1.03 | S. cerevisiae deletion strains, locus YNL233W, strain BNI4, stronger effect = lower value 0.999 | S. cerevisiae deletion strains, locus YNL248C, strain rpa49, stronger effect = lower value 1.02 | S. cerevisiae deletion strains, locus YNL250W, strain rad50, stronger effect = lower value 0.975 | S. cerevisiae deletion strains, locus YNL271C, strain bni1, stronger effect = lower value 1.01 | S. cerevisiae deletion strains, locus YNL298W, strain CLA4, stronger effect = lower value 0.995 | S. cerevisiae deletion strains, locus YNL307C, strain MCK1, stronger effect = lower value 0.991 | S. cerevisiae deletion strains, locus YNL322C, strain KRE1 (second series), stronger effect = lower value 1.02 | S. cerevisiae deletion strains, locus YNL322C, strain KRE1, stronger effect = lower value 0.989 | S. cerevisiae deletion strains, locus YNR049C, strain mso1, stronger effect = lower value 1.02 | S. cerevisiae deletion strains, locus YNR052C, strain pop2, stronger effect = lower value 0.991 | S. cerevisiae deletion strains, locus YOL006C, strain TOP1, stronger effect = lower value 1.03 | S. cerevisiae deletion strains, locus YOL012C, strain htz1 2.02 | S. cerevisiae deletion strains, locus YOL147C, strain pex11, stronger effect = lower value 0.998 | S. cerevisiae deletion strains, locus YOR001W, strain rrp6, stronger effect = lower value 0.992 | S. cerevisiae deletion strains, locus YOR061W, strain CKA2, stronger effect = lower value 0.973 | S. cerevisiae deletion strains, locus YOR069W, strain VPS5, stronger effect = lower value 0.991 | S. cerevisiae deletion strains, locus YOR070C, strain gyp1, stronger effect = lower value 1.02 | S. cerevisiae deletion strains, locus YOR080W, strain dia2, stronger effect = lower value 1.02 | S. cerevisiae deletion strains, locus YOR083W, strain WHI5, stronger effect = lower value 1.01 | S. cerevisiae deletion strains, locus YOR106W, strain vam3, stronger effect = lower value 1 | S. cerevisiae deletion strains, locus YOR136W, strain idh2, stronger effect = lower value 0.992 | S. cerevisiae deletion strains, locus YOR144C, strain elg1, stronger effect = lower value 1 | S. cerevisiae deletion strains, locus YOR184W, strain ser1, stronger effect = lower value 1 | S. cerevisiae deletion strains, locus YOR231W, strain MKK1, stronger effect = lower value 0.946 | S. cerevisiae deletion strains, locus YOR265W, strain rbl2, stronger effect = lower value 1.01 | S. cerevisiae deletion strains, locus YOR270C, strain vph1, stronger effect = lower value 1.04 | S. cerevisiae deletion strains, locus YOR290C, strain snf2, stronger effect = lower value 1.01 | S. cerevisiae deletion strains, locus YOR316C, strain cot1, stronger effect = lower value 0.981 | S. cerevisiae deletion strains, locus YPL051W, strain arl3, stronger effect = lower value 1.01 | S. cerevisiae deletion strains, locus YPL055C, strain LGE1, stronger effect = lower value 0.981 | S. cerevisiae deletion strains, locus YPL078C, strain atp4, stronger effect = lower value 1.01 | S. cerevisiae deletion strains, locus YPL106C, strain sse1, stronger effect = lower value 1.02 | S. cerevisiae deletion strains, locus YPL240C, strain hsp82, stronger effect = lower value 1.02 | S. cerevisiae deletion strains, locus YPL241C, strain CIN2, stronger effect = lower value 0.995 | S. cerevisiae deletion strains, locus YPL256C, strain CLN2, stronger effect = lower value 0.963 | S. cerevisiae deletion strains, locus YPR119W, strain clb2, stronger effect = lower value 0.996 | S. cerevisiae deletion strains, locus YPR141C, strain kar3, stronger effect = lower value 0.985 | S. cerevisiae deletion strains, locus YPR163C, strain tif3, stronger effect = lower value 0.998 | S. cerevisiae deletion strains, locus YPR167C, strain met16, stronger effect = lower value 1 | S. cerevisiae deletion strains, strain wtn01, stronger effect = lower value 0.984 | S. cerevisiae strains, strain wild type, stronger effect = lower value 0.997

Source: PubChem BioAssay AID1159580 (chemical genetic matrix, 2015)
